Assay outcomes as filed in PubChem BioAssay.
Pf apPOL block – Pf-apPOL DNA polymerase inhibition; Recombinant Pf-apPOL, molecular beacon fluorescence, 1.5 h; inhibition, % at 10 µM; hit rate 0.25% among 210,000
mHTT CaM bind – disrupts binding of mutant huntingtin to calmodulin; P42858; AlphaScreen His-mHTT/GST-CaM binding, luminescence; inhibition, % at 15 µM; hit rate 3.6% among 190,000; AID 1671202
A number is an active result; n = inactive; x = no result given. Compounds with a hit are over-represented: about 3.5% of the library has one in this group of screens. No stated cut-off is given here; in the data, active means inhibition above about 50%; inactive means the rest.

SMILES	Pf apPOL block	mHTT CaM bind
O=C(Nc1ccccc1N1CCOCC1)c1ccc(Br)o1	n	n
CC(CC#N)C(=O)c1ccccc1 (stereo unspecified)	n	x
COCCNC(=O)c1cnn2c(C)c(Cc3ccc(F)cc3)c(C)nc12	n	n
CCN(CC)CCNC(=O)c1c(O)c2cc(F)cc3c2n(c1=O)C(C)CC3 (stereo unspecified)	n	61
COc1ccc(C2CC(c3ccc(F)cc3)=NN2C(=O)CN2CCC(C)CC2)cc1 (stereo unspecified)	n	n
Cc1nc(NC(=O)C2CCCN(c3ccc(-n4cccn4)nn3)C2)sc1C (stereo unspecified)	n	94.0
Clc1ccccc1N1CCN(C/C=C/c2ccccc2)CC1	n	62
Cc1ccc(C2=C/C(=C\c3ccccc3C)C(=O)O2)cc1	n	n
O=[N+]([O-])c1ccc(NC(c2ccccn2)c2ccc3cccnc3c2O)cc1 (stereo unspecified)	n	100
CC(=NN=C(N=CN(C)C)SCc1ccc(Cl)cc1Cl)c1ccc(C)nc1	n	x
COc1ccc(CC(=O)Nc2sc(-c3ccccc3)cc2C(N)=O)cc1OC	n	83
COc1ccc(-c2nnc(NC(=O)c3cccs3)o2)cc1	n	66.0
CCCN1C(=O)Cc2cc(C(=O)N3CCN(c4ccccc4)CC3)ccc21	n	51.3
O=C(Nc1nc2c(s1)CCCC2)c1ccc([N+](=O)[O-])o1	64.0	n
O=C(/C=C/c1ccc2c(c1)OCO2)Nc1c2c(nn1-c1ccc(Cl)cc1)CSC2	n	n
Cc1nc(NC(=O)c2ccc(-n3ccnc3)nn2)sc1C	n	90.0
O=C(c1nc2ncccn2n1)N1CCCn2cc(-c3ccccc3)nc21	n	n
Cc1nc2c(C(=O)N3CCCCC3)cnn2c(C)c1Cc1ccc(Cl)cc1	n	100
COc1ccc(C2Oc3ccccc3C3CC(c4cccs4)=NN32)cc1O (stereo unspecified)	n	52
O=C(Nc1cc([N+](=O)[O-])ccc1C(=O)Nc1cccnc1)c1ccccc1	n	n
COC(=O)C(C)NC(=O)N1CCC2(CC1)Nc1cc(F)ccc1-n1cccc12 (stereo unspecified)	n	n
Cc1cc(NC(=O)c2ccc(C(=O)Nc3cc(C)on3)nc2)no1	n	n
O=c1oc2cc(Br)c(O)c(Br)c2s1	n	100
Cn1cc(-c2nc(C(=O)NCc3ccc(F)c(Cl)c3)cs2)c2cccnc21	n	100
CCc1ccc(C(=O)N2CCN(c3nc(CN4CCCCC4)cs3)CC2)cc1	n	n
SMILES	Pf apPOL block	mHTT CaM bind
CCN(CC)c1ccc(C=Nc2ccccc2)c(O)c1	n	n
COc1ccc(-c2cc(=O)c3ccc(NC(=O)C(C)(C)C)cc3o2)cc1	n	n
O=C(c1ccc2c(c1)nc1n2CCCCC1)N1CCN(c2ccccc2)CC1	n	n
O=C(c1ccc(F)cc1Cl)N(Cc1ccsc1)Cc1ccco1	n	n
Cc1nnc(-c2cc(C)n(CC(=O)Nc3cccc(F)c3)c2C)o1	n	n
COc1ccc(CN([C@H](CO)CC(C)C)S(=O)(=O)N(Cc2ccccc2)[C@H](CO)CC(C)C)cc1	n	98
CCCC(=O)Nc1c(-c2ccc(C)cc2)nc2cc(C)ccn12	n	n
COCCn1c(C2CCN(S(=O)(=O)c3ccc4c(c3)CCC4)C2)nc2cccnc21 (stereo unspecified)	n	n
N=C1/C(=C/c2cccs2)C(=O)N=C2SC(C(F)(F)F)=NN12	n	n
CSc1cccc(NC(=S)NCc2ccc(F)cc2)c1	n	x
O=C1S/C(=C\c2ccc(F)cc2)C(=O)N1CNc1cccc(Cl)c1	n	n
Cc1ccc(-n2nc(C)c3c2OC(N)=C(C#N)C3c2ccco2)cc1 (stereo unspecified)	n	60
Cc1cc(=O)[nH]c(SCC(=O)c2ccccc2)n1	n	n
O=c1c2ccccc2nc2c3ccccc3c(NCc3ccco3)nn12	n	65
COc1ccc(N=Cc2cc([N+](=O)[O-])ccc2O)cc1	n	n
C[C@@H](c1ccccc1)N1C[C@H](COCc2ccccc2)Oc2cc(N3CC[C@H](O)C3)ccc2S1(=O)=O	n	n
COc1ccc(C2/C=C\CN(C(=O)C3CCCC3)CC(=O)N2Cc2ccc(F)cc2)cc1 (stereo unspecified)	n	63.3
Cc1ccccc1CC(=O)N1CCCN(c2cc(-c3ccccc3)[nH]n2)CC1	n	61
COc1ccccc1C(=O)N1CCCC(COc2cccc(C(=O)N3CCCCC3)c2)C1 (stereo unspecified)	n	n
COc1ccc(NCc2ccccc2Br)cc1OC	n	73
CCN(CC)S(=O)(=O)c1ccc(C(=O)N=c2sc3cc(C)ccc3n2C)cc1	n	n
CCCCCCN1C[C@@H](n2cc(C3CC3)nn2)[C@H](O)C[C@@H]1c1ccc(Cl)cc1	n	n
Cc1cccc(Oc2ccc(N3C(=O)C=CC3=O)cc2)c1C	n	n
COc1ccc(-c2nnc(C)c(NCc3ccccc3)n2)cc1	n	n
Cc1ccnc(SCC(=O)N2CCc3ccccc3C2)n1	n	n
SMILES	Pf apPOL block	mHTT CaM bind
COc1ccc(/C=N/OCc2nc3c4c5c(sc4ncn3n2)CCCC5)cc1	n	n
CCCCOc1ccc(NC(=O)CSc2cccc3cccnc23)cc1	n	n
CCOc1ccc(Nc2cc(N3CCOCC3)c3noc4c3c2C(=O)c2ccccc2-4)cc1	n	n
Cc1sc(N2CCOCC2)nc1-c1ccc(-c2ccccc2F)cc1	n	x
O=C(O)COc1ccc2c(c1)OC(=Cc1cccc(Br)c1)C2=O	n	n
Cc1nc2c(C(=O)NCCc3ccccc3)c[nH]n2c(=O)c1Cc1ccccc1F	n	n
Cc1ccc(CNC(=O)C2CCN(c3nnc(-c4ccccc4)o3)CC2)cc1C	n	n
Cc1cnc(NC(=O)C2=C(O)c3ccccc3S(=O)(=O)N2C)s1	n	x
Cc1nc2c(C(=O)NCCC(C)C)cnn2c(C)c1Cc1cccc(Cl)c1	n	n
O=C(CSc1nn2c(SCC(=O)c3cccs3)nnc2s1)c1cccs1	n	n
NC(=NOC(=O)Nc1cccc(Cl)c1)c1ccc2nonc2c1	n	x
CC(C)(C)C(=O)C=C1C(=O)Nc2ccc(Br)cc21	n	x
CC12CC3CC(C)(C1)CC(C(=O)NCc1ccccn1)(C3)C2	n	n
CC1CCN(C(=O)CSc2cn(Cc3ccc(F)cc3)c3ccccc23)CC1	n	83
OCCNCCOc1ccc(Br)cc1Cl	n	100
CC(=O)N1CC=C2C(C#N)=C(N)C(C#N)(C#N)C(c3cccc(Cl)c3)C2C1 (stereo unspecified)	n	n
CCC(=O)N1CCc2c(C(=O)NC3CC3)cccc21	n	n
